The record followed here is PubChem BioAssay (NCI).

This assay relates to MDA-MB-468 breast. Description: NCI-60 one-dose screen, 48 h (100 = growth as untreated, 0 = no growth, -100 = all killed). As to conditions: 10 µM unless noted.

Where “and” joins values, the source holds several entries; their conditions need not be identical. Equal values may be shown once. Compounds without any hit were thinned out: in the full panel of roughly 83,000, 20% have a hit.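 The endpoint reported here, percent growth, reads 100 for growth as untreated, 0 for no net growth and -100 for all cells dead.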 Calls of active or inactive are those of the source. Rule for the calls: active = growth percent below 10; inactive = the rest.

For `CCCCCCCCCCCCCCCCCCOc1ccccc1CC(=O)OCC[N+]1(C)CCCCC1`, the growth was -10.3% (active). The result for `CC(=O)CC(c1cccs1)c1c(-c2ccccc2)[nH]c2ccccc12` (stereo not drawn) reads 100% (inactive). The value for `Cc1cc(O)c(C(C)(C)C)cc1Sc1cc(C(C)(C)C)c(O)cc1C` was 67.2% (inactive). The value for `COc1ccc2c(c1)C=C1CSCC3=Cc4cc(OC)ccc4OC13O2` was 21.3% (inactive); that for `COc1ccc(/C=C/C(=O)c2cccc(B(O)O)c2)cc1O` was 34.9% (inactive). For `CN(C)CC(C)(C)C(=O)/C=C/c1ccccc1`, the growth is -49% [25 µM] (active). The value for `N#Cc1ccc(/C=N/NC(=O)c2[nH]c3ccc(Br)cc3c2-c2ccccc2)s1` was 11.4% (inactive). The result for `Nc1nc(Nc2ccc(Cl)cc2)nn1S(=O)(=O)c1ccc(-c2ccc(F)cc2)cc1` reads 96.2% (inactive); that for `CC(=O)OCC(=O)C1CCC=CC1OC(C)=O` (stereo not drawn), 85.6% (inactive); that for `NNC(=O)c1ccc(C(=O)NN)cc1`, 102% (inactive). The result for `CCN(CC)Cc1cc(Nc2c3ccc(Cl)cc3nc3c(C)cccc23)ccc1O` reads -67% (active); that for `O=c1[nH]c(=S)[nH]c2nc[nH]c12`, 100% (inactive). On to `CCCCOCc1cc(CN2CCN(C)CC2)c(O)c2ncccc12`, for which the growth is 46.1% (inactive).

Turning to `COc1ccc2cc(C(=O)c3coc4ccc(O)cc34)ccc2c1`, the growth was 126% (inactive). The value for `CCN(CC)CCCC(C)Nc1cnc(C(=O)Nc2cc(C)cc3cccnc23)cn1` (stereo not drawn) was 9.36% (active). The result for `COc1ccc(-c2nnc(SC/C(=N\O)c3ccccc3)o2)cc1` reads 97% (inactive); that for `O=C1CSC(c2ccccc2O)N1c1nnc(Cn2ccnc2)o1` (stereo not drawn), 59.1% (inactive).

On to `N#Cc1ccc(-c2csc(Nc3ccc4nc5n(c(=O)c4c3)CCC5)n2)cc1`, for which the growth was 105% (inactive). The result for `COc1ccc(C(=O)/C(=N/Nc2ccccc2)c2ccc(OC)cc2)cc1` reads 106% (inactive). `CN1C(=O)/C(=C/c2ccc(C(=O)Nc3ncc(Cc4cc(Cl)ccc4Cl)s3)cc2)SC1=S`: the growth is 44.2% (inactive). The result for `CCCCCC(=O)c1ccc(OCCCN2CCN(C(=O)OCC)CC2)cc1` reads 47.5% (inactive); that for `CC(=O)N1N=C(c2ccc(C(F)(F)F)c(F)c2)CC1c1[nH]c(C)c(C(=O)NCC(F)(F)F)c1C` (stereo not drawn), 78.5% (inactive). As for `COc1cc(/C=N/n2c(CN3CCOCC3)nc3ccccc3c2=O)cc(OC)c1OC`, the growth is 109% (inactive).

As for `Nc1nc2ccc(-c3nc4ccc5[nH]ncc5c4c4c3CCCC4)cc2s1`, the growth was 112% (inactive). The result for `C#CCOc1cccc(-c2nc(N)nc(Nc3ccccc3SSc3ccccc3Nc3nc(N)nc(-c4cccc(OCC#C)c4)n3)n2)c1` reads 73% (inactive); that for `CCCCCCCCCCCCCCCCC(C(=O)O)C(O)(CC(=O)O)C(=O)O` (stereo not drawn), 102% (inactive). Consider `FC1(F)CCN(Cc2c[nH]c3cc(Cl)ccc23)C[C@H]1CCc1ccccc1`, for which the growth is 9.33% (active). The result for `Cc1ccc([P+](Cc2ccccc2)(c2ccccc2)c2ccccc2)cc1` reads -13.5% (active); that for `COc1ccc2c(c1)nc(N)c1c3ccccc3cn21`, 58.5% (inactive); that for `CCc1nc2c(=O)[nH]cnc2o1`, 90.8% (inactive).

On to `Cn1nnnc1-c1ccc(N)cc1`, for which the growth is 117% (inactive). Regarding `C=C(C)[C@@H]1CC[C@]2(C(=O)NCCNCCN)CC[C@]3(C)[C@H](CC[C@@H]4[C@@]5(C)C/C(=C/c6ccncc6)C(=O)C(C)(C)[C@@H]5CC[C@]43C)[C@@H]12`, the growth is 80.3% (inactive). The value for `COc1ccc2nc(-c3ccc(Cl)cc3)cc(-c3nnc(SCC(=O)Nc4ccc(/C(C)=N\O)cc4)o3)c2c1` was 58.4% (inactive); that for `O=C(NCCNc1nccc(-c2c(-c3cccc(O)c3)nc3sccn23)n1)c1cccc(C(F)(F)F)c1` was 70.5% (inactive). The value for `Fc1ccc2nc(-c3cc(-c4ccc5c(c4)OCO5)n[nH]3)[nH]c2c1` was 46.7% (inactive). The value for `Nc1c2c(c(O)c3c1=C(CO)C=N3)=NCCS2=O` (stereo not drawn) was -79.6% (active); that for `O=C(CSc1oc(-c2ccccc2)nc1S(=O)(=O)c1ccccc1)Nc1ccc(F)cc1` was 50.1% (inactive); that for `Cc1ccc(N)cc1S(=O)(=O)O` was 127% (inactive) and 110% (inactive). Turning to `C[C@H](NC(=O)[C@@H]1CSSC[C@@H](NC(=O)c2nc3ccccc3cc2O)C(=O)NCC(=O)N1C)c1ccccc1`, the growth is 41.4% (inactive). As to `Cc1nn(-c2ccc(Cl)cc2)c(=O)n1CCOc1ccccc1Cl`, the growth is 105% (inactive). Regarding `COc1cccc2cc(-c3cc4ccccc4[nH]3)c(=NC(=O)c3ccc(Cl)cc3)oc12`, the growth was 75% (inactive). In the case of `COc1ccc(C(=S)N2CCN(c3cccc(Cl)c3)CC2)cc1`, the growth is 88.4% (inactive).

Regarding `O=C(/C=C/c1ccc(Cl)cc1)c1ccc(Br)cc1`, the growth is 107% (inactive). The value for `O=C(Nc1ccc(F)cc1)Nc1ccc(Br)c(C(F)(F)F)c1` was -5.88% (active); that for `CCCCCCCCNc1cc2c3c(c1)CCCN3CCC2` was -23% (active).

`N#CC1c2ccccc2C=CN1C(=O)CCCl` (stereo not drawn): the growth was 24.2% (inactive).

Regarding `Cc1ccc(N=C=C(c2ccccc2)c2ccccc2)cc1`, the growth is 69.1% (inactive). The result for `COc1cccc(NC(=O)c2sc3nc(C)c(C(O)c4ccccc4)cc3c2N)c1` (stereo not drawn) reads 14.3% (inactive); that for `O=C1C2C(c3cccs3)C=C(c3ccc(Cl)cc3)N2C(=S)N1c1ccccc1` (stereo not drawn), 79.7% (inactive); that for `Cc1ccc(-c2c3c(N)nc(-c4cccnc4)nc3nc3c2c(C)nn3-c2ccccc2)cc1`, 74.6% (inactive). The value for `[2H]C([2H])([2H])Oc1cccc(/C=C/C(=O)/C=C(/C=C/c2cccc(OC([2H])([2H])[2H])c2OC([2H])([2H])[2H])OB(F)F)c1OC([2H])([2H])[2H]` was 54.6% (inactive); that for `O=C(/C=C/c1cccc(Cl)c1)c1ccc(O)c(CN2CCN(c3cc4c(cc3F)c(=O)c(C(=O)O)cn4C3CC3)CC2)c1` was 28.8% (inactive); that for `O=C(OCc1ccc2c(Br)cc(Br)c(O)c2n1)c1cc2ccccc2[nH]1` was -73.2% (active).

Turning to `CCNC(=NCCCN(C)C)N/C(N)=N/c1nc2ccccc2s1`, the growth is 94.3% (inactive).

Take `Cn1c2ccccc2c2ccccc21`: the growth is 101% (inactive).

`O=c1ccc(N=Nc2ccc([N+](=O)[O-])cc2)ccc1O`: the growth is -15.7% (active). The value for `Cc1cc(O)c(C(C)C)cc1S(=O)(=O)O` (tested in a mixture with another compound) was 91.8% (inactive) and -40.1% (active) and 115% (inactive).

With `CC(=O)c1c(OCC#N)ccc2c(C)cc(=O)oc12`, the growth was 93.2% (inactive). As to `CC(=O)Nc1ccc(C)c(Nc2cc(-c3ccc(-n4cccn4)cc3)[nH]n2)c1`, the growth is 20% (inactive). The result for `O=C(Nc1ccc(-n2cc(-c3ccncc3)c(-c3ccc(O)c(Cl)c3)n2)cc1)c1ccc(Cl)c(Cl)c1` reads 39.9% (inactive); that for `C=C1C(=O)O[C@H]2[C@H]1CC/C(COC(=O)NCc1cc(OC)cc(OC)c1)=C\CC[C@@]1(C)O[C@@H]21`, 10.2% (inactive); that for `COc1ccc(-c2cc(-c3ccc(N4CCOCC4)cc3)n3c(n2)nc2ccccc23)cc1OC`, 93.7% (inactive). Regarding `Cc1c(C(=O)/C=C/Nc2c(Cl)cc(S(N)(=O)=O)cc2Cl)sc2nc3ccccc3n12`, the growth is 102% (inactive). The result for `Cc1ccc(C(C)C)cc1NC(=O)Nc1ccc([N+](=O)[O-])cc1` reads 4.03% (active); that for `COc1cc(C2=NN(c3ccc(S(N)(=O)=O)cc3)C(c3ccc(Cl)cc3)C2)cc(OC)c1OC` (stereo not drawn), 38.3% (inactive); that for `Cc1ccc2c(n1)C(=O)C(Cl)=C(Nc1ccc(C(=O)OC(C)(C)C)cc1)C2=O`, -50.3% [9.25 µM] (active). The value for `NC(N)=Nc1ccc(Oc2ccc(Nc3ccc(Cl)c(C(F)(F)F)c3)cc2)cc1` was 22.2% (inactive); that for `N#CCCN1C/C(=C/c2ccc(Br)cc2)C(=O)/C(=C/c2ccc(Br)cc2)C1` was -71.3% (active). The result for `COc1ccc(NC(=O)CSc2nc3ccc(Cl)cc3c(=O)n2-c2ccccc2C(F)(F)F)c(OC)c1OC` reads 79.6% (inactive); that for `NC1=NN(O)C2=CC([N+](=O)[O-])C=CC2=N1` (stereo not drawn), 107% (inactive).

As for `CN1C(=O)N(C)C2C1NN=c1s/c(=C\c3ccc(Br)cc3)c(=O)n12` (stereo not drawn), the growth was 10.8% (inactive). The value for `CCOC(=O)C(c1ccccc1)N1C(=O)c2ccccc2C1=O` (stereo not drawn) was 137% (inactive); that for `C=C(CNCCc1ccc(O)cc1)[C@@H]1CC[C@]2(CO)CC[C@]3(C)[C@H](CC[C@@H]4[C@@]5(C)CCC(NCCO)C(C)(C)[C@@H]5CC[C@]43C)[C@@H]12` (stereo partly drawn) was -84.3% (active); that for `CCCC(=O)CC(=O)c1ccccc1` was 97.5% (inactive).

Turning to `NC(N)=N/N=C/c1ccc([N+](=O)[O-])cc1`, the growth is 85.5% (inactive). On to `c1ccc(CSc2ncccc2-c2nnc(SCCN3CCOCC3)o2)cc1`, for which the growth is 98.3% (inactive). The value for `O=[N+]([O-])c1ccc(/C(=C/c2ccccc2)[n+]2ccccc2)cc1` was 101% (inactive); that for `CN1CCN(CC#CCNC(=O)[C@]23CCC(C)(C)C[C@H]2C2=CC[C@@H]4[C@@]5(C)Cc6c([nH]c7ccccc67)C(C)(C)[C@@H]5CC[C@@]4(C)[C@]2(C)CC3)CC1` was 91.2% (inactive). The result for `COc1ccc(-c2nnc(SCC(=O)Nc3ccc(C(=O)/C=C/c4ccc(OC)c(OC)c4)cc3)o2)cc1` reads 88.7% (inactive). For `Cc1cccc(CN(Nc2ccccc2)c2ccccc2)n1`, the growth is 94.9% (inactive).

`NC(=O)c1n[nH]n2c1nc(=O)c1c3c(sc12)CCCC3`: the growth was 120% (inactive).

Consider `CC(=O)CCS(=O)c1ccccc1` (stereo not drawn), for which the growth is 104% (inactive).

Regarding `C=C(CN1CC=CCC1)[C@@H]1CC[C@]2(CO)CC[C@]3(C)[C@H](CC[C@@H]4[C@@]5(C)CC[C@H](O)C(C)(C)[C@@H]5CC[C@]43C)[C@@H]12`, the growth was 89.2% (inactive).
